The nature of experiment [1]: E. coli DRC41 culture turbidity changes, primary screen, E. coli filamentation inducer project, strain DRC41, OD650, 48 h (AID 1152).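 Further: E. coli MC1000 strain DRC41 lacking acrAB efflux pump and sulA.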 As to conditions: E. coli DRC41 (acrAB sulA), higher = more signal, called active from +8 up or from −8 down.
A short description of experiment [2]: small-molecule binders of probe aLefty1, primary screen, biochemical, small-molecule microarray, 635/667 nm fluorescence (AID 1153).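 Further: score merges spot fluorescence with signal-to-noise ratio from the scanned slide images.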 As to conditions: higher = more signal.
The nature of experiment [3]: PSAC antagonists in infected red cells, primary screen, cell-based, P. falciparum Indochina, OD700, 1 h (AID 1154). As to conditions: P. falciparum Indochina infected RBC osmotic lysis, higher = more signal, called active from +8 up or from −8 down.
The nature of experiment [4]: PSAC antagonists in infected red cells, primary screen, cell-based, P. falciparum Indochina, OD700, 2 h (AID 1155).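 Further: lysis reports solute entry through the parasite surface anion channel PSAC; channel blockers reduce lysis of infected cells.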 The conditions noted are these: P. falciparum Indochina infected erythrocytes, osmotic lysis OD700; higher = more signal, called active from +8 up or from −8 down.
The nature of experiment [5]: osmotic lysis modulators in infected erythrocytes, primary screen, PSAC antagonist project, cell-based, P. falciparum Indochina, OD700, 3 h (AID 1156). The conditions noted are these: higher = more signal, called active from +8 up or from −8 down.
A short description of experiment [6]: PSAC antagonists in infected red cells, primary screen, cell-based, P. falciparum Indochina, OD700, 18 h (AID 1157). As to conditions: P. falciparum Indochina infected erythrocytes, osmotic lysis OD700, 18 h; higher = more signal, called active from +8 up or from −8 down.
Experiment [7] in a line: modulators of S6 phosphorylation in cells, primary screen, cell-based, A549, cytoblot, luminescence, serum-stimulated (AID 1158).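 Further: serum-stimulated A549 lung adenocarcinoma cells; signal is phosphorylated S6 detected by cytoblot immunostaining with HRP secondary.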 The conditions noted are these: A549 phospho-S6 cytoblot, 5 h, higher = more signal.
Experiment [8] concerns the target NADPH oxidase 2 (Homo sapiens) (UniProt P04839). The experiment is described as follows: NOX2-dependent H2O2 signal modulators, primary screen, NOX inhibitor project, cell-based, HEK293-NOX2, PMA-stimulated, Amplex Red fluorescence (AID 1159). Further: test concentration not given here. As to conditions: 45 min, higher = more signal, called active from +8 up or from −8 down.
Experiment [9] deals with NADPH oxidase 4 (Homo sapiens) (UniProt Q9NPH5). Nature of the experiment: NOX4-dependent H2O2 signal modulators, primary screen, NOX inhibitor project, cell-based, HEK293-NOX4, tetracycline-induced, Amplex Red fluorescence (AID 1160). The conditions noted are these: 45 min, higher = more signal, called active from +8 up or from −8 down.
Chain of NADPH oxidase 4 (Homo sapiens) (Q9NPH5 whole entry, looked up): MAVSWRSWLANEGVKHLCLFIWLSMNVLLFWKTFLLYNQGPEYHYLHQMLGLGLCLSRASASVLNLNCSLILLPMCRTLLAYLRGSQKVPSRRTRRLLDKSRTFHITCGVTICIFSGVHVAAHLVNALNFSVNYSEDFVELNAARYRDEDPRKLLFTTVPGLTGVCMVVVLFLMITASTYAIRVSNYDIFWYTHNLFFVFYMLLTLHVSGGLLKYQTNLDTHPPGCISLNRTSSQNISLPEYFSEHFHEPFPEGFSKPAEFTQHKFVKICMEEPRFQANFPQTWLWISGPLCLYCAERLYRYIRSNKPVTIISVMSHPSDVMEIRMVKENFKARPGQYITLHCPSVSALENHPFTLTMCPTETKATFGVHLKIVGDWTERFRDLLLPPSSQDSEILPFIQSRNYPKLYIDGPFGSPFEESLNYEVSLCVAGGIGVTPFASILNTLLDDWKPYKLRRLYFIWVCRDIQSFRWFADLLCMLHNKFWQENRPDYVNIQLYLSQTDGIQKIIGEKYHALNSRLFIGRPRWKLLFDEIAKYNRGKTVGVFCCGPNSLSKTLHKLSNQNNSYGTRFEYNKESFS
In experiment [10] the target is NADPH oxidase 5 (Homo sapiens) (UniProt Q96PH1). The experiment is described as follows: NOX5-dependent H2O2 signal modulators, primary screen, NOX inhibitor project, cell-based, HEK293-NOX5, Amplex Red fluorescence (AID 1161). The conditions noted are these: HEK293-NOX5, ionomycin, 45 min, higher = more signal.
Chain of NADPH oxidase 5 (Homo sapiens) (Q96PH1 whole entry, looked up): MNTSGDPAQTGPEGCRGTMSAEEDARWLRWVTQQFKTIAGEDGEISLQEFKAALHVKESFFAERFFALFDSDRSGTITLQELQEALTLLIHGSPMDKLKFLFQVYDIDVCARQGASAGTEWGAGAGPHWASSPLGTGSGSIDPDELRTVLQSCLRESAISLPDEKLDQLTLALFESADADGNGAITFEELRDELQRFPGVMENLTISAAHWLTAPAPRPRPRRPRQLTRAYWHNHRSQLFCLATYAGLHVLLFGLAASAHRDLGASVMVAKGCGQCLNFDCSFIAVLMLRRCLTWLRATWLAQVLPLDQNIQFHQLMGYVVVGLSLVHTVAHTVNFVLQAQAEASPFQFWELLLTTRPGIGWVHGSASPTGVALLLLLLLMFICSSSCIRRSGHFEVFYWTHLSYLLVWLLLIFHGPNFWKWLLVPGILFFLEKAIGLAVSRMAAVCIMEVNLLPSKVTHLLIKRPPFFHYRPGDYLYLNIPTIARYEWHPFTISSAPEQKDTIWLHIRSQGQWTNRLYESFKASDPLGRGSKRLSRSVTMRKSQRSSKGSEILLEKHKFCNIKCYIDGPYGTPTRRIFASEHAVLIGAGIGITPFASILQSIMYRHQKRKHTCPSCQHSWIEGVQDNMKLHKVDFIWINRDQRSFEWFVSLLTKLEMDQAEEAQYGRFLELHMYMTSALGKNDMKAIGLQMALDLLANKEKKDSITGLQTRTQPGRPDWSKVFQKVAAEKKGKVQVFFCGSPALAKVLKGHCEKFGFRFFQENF
Experiment [11] in a line: A549 cell viability effects, profiling panel, calcein-AM fluorescence, 48 h, basal (AID 1162). Further: test concentration not given here. The conditions noted are these: higher = more signal.
Experiment [12] can be described thus: adipocyte viability effects, profiling panel, cell-based, 3T3-L1 adipocytes, calcein-AM fluorescence, 48 h, basal (AID 1163). Further: test concentration not given here. The conditions noted are these: 3T3-L1 adipocytes viability, higher = more signal.
Experiment [13] in a line: HepG2 cell viability effects, profiling panel, calcein-AM fluorescence, 48 h, basal (AID 1164). Further: test concentration not given here. The conditions noted are these: higher = more signal.
Experiment [14] is described as follows: MM1S cell viability effects, profiling panel, calcein-AM fluorescence, 48 h, basal (AID 1165).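 Further: viability of MM1S multiple myeloma cells under basal unstimulated conditions; test concentration not given here.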 As to conditions: higher = more signal.
A short description of experiment [15]: basal RPMI8226 viability, no added stimulus, profiling panel, cell-based, calcein-AM fluorescence, 48 h, PK04 Diversity Set (AID 1166).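 Further: cells grown under basal conditions without added stimulus; test concentration not given here.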 As to conditions: RPMI8226 myeloma viability, higher = more signal.
Experiment [16] is described as follows: basal HepG2 mitochondrial membrane potential changes, profiling panel, cell-based, JC-1 fluorescence, 24 h, 100 nL compound (AID 1167). Further: test concentration not given here. As to conditions: higher = more signal.
The nature of experiment [17]: basal 3T3-L1 adipocyte mitochondrial potential changes, profiling panel, cell-based, JC-1 fluorescence, 3T3-L1 adipocytes, 24 h, 100 nL compound (AID 1168). Further: test concentration not given here. The conditions noted are these: JC-1 mitochondrial fluorescence, higher = more signal, called active from +8 up or from −8 down.
Experiment [18] is described as follows: basal RPMI8226 mitochondrial membrane potential changes, profiling panel, cell-based, JC-1 fluorescence, 24 h, 100 nL compound (AID 1169). Further: test concentration not given here. The conditions noted are these: RPMI8226 myeloma, JC-1 mitochondrial potential fluorescence, higher = more signal.
A short description of experiment [19]: basal MM1S mitochondrial membrane potential changes, profiling panel, cell-based, JC-1 fluorescence, 24 h, 100 nL compound (AID 1170). Further: test concentration not given here. The conditions noted are these: higher = more signal.
Experiment [20] is described as follows: A549 lung cancer cell viability effects, profiling panel, resazurin fluorescence, 24 h, PK04 Diversity Set (AID 1171). Further: test concentration not given here. The conditions noted are these: higher = more signal, called active from +8 up or from −8 down.

Active and inactive are the calls of the source.

Chain of NADPH oxidase 2 (Homo sapiens) (P04839 whole entry, looked up): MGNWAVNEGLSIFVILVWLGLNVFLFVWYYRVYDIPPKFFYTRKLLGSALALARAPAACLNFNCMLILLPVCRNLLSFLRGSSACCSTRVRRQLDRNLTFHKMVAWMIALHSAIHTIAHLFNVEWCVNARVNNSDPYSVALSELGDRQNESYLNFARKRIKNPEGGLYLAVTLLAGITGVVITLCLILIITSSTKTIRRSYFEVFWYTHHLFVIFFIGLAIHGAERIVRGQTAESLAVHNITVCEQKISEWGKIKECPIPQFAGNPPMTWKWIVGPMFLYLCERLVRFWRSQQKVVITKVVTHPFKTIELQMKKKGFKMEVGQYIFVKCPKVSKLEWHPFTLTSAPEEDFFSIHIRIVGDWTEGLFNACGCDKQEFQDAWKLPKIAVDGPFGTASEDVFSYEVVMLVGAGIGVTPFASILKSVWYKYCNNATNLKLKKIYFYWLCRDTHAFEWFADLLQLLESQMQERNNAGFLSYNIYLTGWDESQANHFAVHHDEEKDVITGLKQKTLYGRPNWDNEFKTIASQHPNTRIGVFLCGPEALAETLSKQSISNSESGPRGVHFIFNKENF

Take `CC(C)[C@@H](OCc1ccccc1)[C@H](C)C=NOC[C@@H](O)COCc1ccco1`: the z-score is 0.776 (inactive) in [1]; 0.726 (inactive) in [3]; -0.332 (inactive) in [4]; -0.302 (inactive) in experiment [5]; -0.0498 (inactive) in [6]; 0.0388 in experiment [7]. The z-score in experiment [8] was -0.0623 (inactive); in experiment [9], 0.402 (inactive); in experiment [10] it was -0.548; in experiment [11] it was -0.695; in experiment [12] it was 0.0863; in [13], -0.893. In addition, the z-score in [14] was -1.05; in [15] it was -1.09; in [16], -1.83; in experiment [17], -1.25 (inactive); in experiment [18] it was -0.298; in [19], -0.368. Besides, the z-score in experiment [20] is -0.185 (inactive). Besides, the composite z-score in experiment [2] is -0.866.

On to `COc1ccc(COC(=O)NN=C2C[C@@H](O)[C@@H](O)[C@@H]3[C@@H]4C(=O)N(c5cccc(Oc6ccccc6)c5)C(=O)[C@@H]4CC[C@@H]23)cc1`, for which the z-score in experiment [1] was -0.367 (inactive); in experiment [3], 4.54 (inactive); in [4] it was 1.2 (inactive); in experiment [5], 1.28 (inactive); in [6], 0.181 (inactive); in experiment [7] it was -0.313. Moreover, the z-score in experiment [8] was 1.32 (inactive); in experiment [9], 0.56 (inactive); in experiment [10], 1.02; in [11], 0.226; in experiment [12] it was -0.518; in experiment [13], -0.826. Moreover, the z-score in experiment [14] is 0.754; in experiment [15], 0.196; in experiment [16], -0.767; in [17], -0.0215 (inactive); in experiment [18] it was 0.587; in experiment [19] it was -0.442. Further, the z-score in [20] is 0.166 (inactive). In experiment [2], the composite z-score came out at 0.347.

As for `C=CC[C@@H]1C=C[C@H](ON=C(C)CCC(=O)OC[C@H]2O[C@H](c3ccccc3)C=C[C@@H]2Oc2ccc(OC)cc2)[C@@H](CO)O1`, the z-score in [1] was 0.871 (inactive); in experiment [3] it was 10.9 (active); in experiment [4], 1.25 (inactive); in experiment [5] it was 1.2 (inactive); in [6], 0.637 (inactive); in [7] it was -0.0785. The z-score in experiment [8] was -3.06 (inactive); in experiment [9], 0.605 (inactive); in [10], -2.79; in [11], 1.21; in experiment [12], -0.741; in experiment [13], -0.403. The z-score in [14] was -1.91; in experiment [15], -0.428; in [16] it was -0.859; in experiment [17], 0.0616 (inactive); in experiment [18] it was 0.0738; in experiment [19], -1.02. Further, the z-score in experiment [20] is 0.524 (inactive). This molecule gave a composite z-score in experiment [2] of -0.291.

In the case of `COC(=O)[C@@H]1CC[C@H](C)[C@@H](c2ccc(C)cc2)N1C(=O)c1ccc(C=NO[C@@H](C)c2cn([C@H](CO)Cc3ccccc3)nn2)cc1`, the z-score in experiment [1] is 0.442 (inactive); in experiment [3] it was 4.57 (inactive); in experiment [4] it was 1.12 (inactive); in experiment [5], 0.809 (inactive); in experiment [6], 0.907 (inactive); in [7] it was 0.406. The z-score in experiment [8] was -3.24 (inactive); in experiment [9], -1.13 (inactive); in experiment [10], -3.8; in [11] it was 0.724; in [12], -0.412; in experiment [13], -0.759. The z-score in experiment [14] is -1.41; in experiment [15] it was -1.92; in [16], -0.86; in experiment [17], 0.0596 (inactive); in experiment [18], -0.946; in experiment [19], -0.901. For the same molecule, in experiment [20], the z-score is -0.392 (inactive). The same molecule gave a composite z-score in experiment [2] of -0.0615.

As for `CCOC(=O)[C@H](CC(C)C)NC(=O)CCC1CC(OC(=O)NCc2cccc3ccccc23)CC2(CCCC(COC(=O)NCCOC)O2)O1` (stereo not given in full), the z-score in experiment [1] was 1.24 (inactive); in [3], -0.137 (inactive); in experiment [4], 0.184 (inactive); in experiment [5], -0.283 (inactive); in [6], -0.196 (inactive); in experiment [7], 0.142. Also, the z-score was 1.05 (inactive) in experiment [8]; 0.96 (inactive) in [9]; -0.464 in experiment [10]; 2.3 in experiment [11]; 0.217 in [12]; 0.442 in experiment [13]. The z-score in [14] was -0.441; in experiment [15], 0.643; in experiment [16] it was 1.01; in experiment [17] it was -0.356 (inactive); in [18] it was -0.198; in [19], -0.834. For the same molecule, the z-score in [20] was 0.781 (inactive). This molecule came in with a composite z-score in [2] of -0.0559.

For the molecule `CCOC(=O)[C@H](CC(C)C)NC(=O)CCC1CC(OC(=O)NCc2ccc3c(c2)OCO3)CC2(CCCC(COC(=O)NCc3cccc(C(F)(F)F)c3)O2)O1` (stereo not given in full), the z-score was -0.457 (inactive) in experiment [1]; 1.73 (inactive) in experiment [3]; 0.182 (inactive) in experiment [4]; 0.286 (inactive) in experiment [5]; 0.297 (inactive) in experiment [6]; 0.427 in experiment [7]. The z-score is 1.46 (inactive) in experiment [8]; 0.179 (inactive) in [9]; 1.2 in experiment [10]; 0.112 in experiment [11]; 0.214 in experiment [12]; -0.503 in [13]. The z-score was 0.0777 in experiment [14]; -3.36 in experiment [15]; 1.85 in experiment [16]; -0.176 (inactive) in experiment [17]; 0.525 in experiment [18]; -0.412 in [19]. The z-score in experiment [20] is -0.175 (inactive). Also, in experiment [2], the composite z-score worked out at 0.125.

Consider `COC(=O)[C@@H]1CC[C@H](C)[C@@H](c2ccc(C)cc2)N1C(=O)c1ccc(C=NOCC[C@@H]2C=C[C@H](OC(C)=O)[C@@H](COC(C)=O)O2)cc1`, for which the z-score in experiment [1] was 0.118 (inactive); in experiment [3], 3.09 (inactive); in experiment [4], 0.897 (inactive); in [5], 0.533 (inactive); in [6] it was 0.858 (inactive); in [7], -0.994. The z-score in [8] is -1.19 (inactive); in experiment [9], 0.605 (inactive); in experiment [10], -0.134; in experiment [11], -0.521; in experiment [12], 0.556; in experiment [13] it was -1.13. The z-score in experiment [14] was -0.958; in experiment [15] it was -1.32; in [16], -0.674; in [17] it was -1.67 (inactive); in experiment [18] it was 0.682; in experiment [19], -0.136. Also, the z-score in experiment [20] was 0.154 (inactive). In addition, in experiment [2], the composite z-score was -0.111.

Regarding `CC(C)=CCCC(C)=CCON=C1C[C@@H](O)[C@@H](O)[C@@H]2[C@@H]3C(=O)N(C4CCCCC4)C(=O)[C@@H]3CC[C@@H]12`, the z-score is -0.734 (inactive) in experiment [1]; 2.18 (inactive) in [3]; 0.677 (inactive) in experiment [4]; -0.25 (inactive) in experiment [5]; 0.525 (inactive) in [6]; -0.367 in experiment [7]. Further, the z-score in experiment [8] was 0.606 (inactive); in [9], 0.435 (inactive); in [10], -0.18; in [11], -0.972; in experiment [12], -0.345; in experiment [13] it was -1.14. Also, the z-score is -2.39 in experiment [14]; -1.36 in experiment [15]; -1.64 in experiment [16]; -1.22 (inactive) in experiment [17]; -0.258 in experiment [18]; -0.859 in experiment [19]. Moreover, in experiment [20], the z-score is 0.023 (inactive). Also, in experiment [2], the composite z-score was -0.147.
